Out of some 220,000 compounds screened, about 910 (0.41%) were called active.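 The calls were made as follows: active = primary inhibition above the hit cutoff, then over 50% inhibition at one or more dose response concentrations (cut at about 23% in these data, passing the limit was not always enough); inconclusive = conflicting primary data, or primary hits not chosen for dose response; inactive = low primary inhibition, or under 50% at every dose.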 What follows is part of a selection rich in actives, with near analogues and random picks from the rest. Results with a measured potency or affinity are listed apart.
The compounds below were run against Aminopeptidase N (Plasmodium falciparum (isolate 3D7)) (UniProt O96935) (assay: malaria alanyl aminopeptidase activity blockers – biochemical, fluorogenic H-Leu-NHMec substrate, 1536-well (AID 1445;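 also: plate controls were DMSO full reaction for no effect and no enzyme background for full effect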)). Details: recombinant M1AAP, H-Leu-NHMec fluorogenic kinetic assay; at 30 µM, stronger effect = higher value unless noted.
Chain of Aminopeptidase N (Plasmodium falciparum (isolate 3D7)) (O96935 whole entry, looked up): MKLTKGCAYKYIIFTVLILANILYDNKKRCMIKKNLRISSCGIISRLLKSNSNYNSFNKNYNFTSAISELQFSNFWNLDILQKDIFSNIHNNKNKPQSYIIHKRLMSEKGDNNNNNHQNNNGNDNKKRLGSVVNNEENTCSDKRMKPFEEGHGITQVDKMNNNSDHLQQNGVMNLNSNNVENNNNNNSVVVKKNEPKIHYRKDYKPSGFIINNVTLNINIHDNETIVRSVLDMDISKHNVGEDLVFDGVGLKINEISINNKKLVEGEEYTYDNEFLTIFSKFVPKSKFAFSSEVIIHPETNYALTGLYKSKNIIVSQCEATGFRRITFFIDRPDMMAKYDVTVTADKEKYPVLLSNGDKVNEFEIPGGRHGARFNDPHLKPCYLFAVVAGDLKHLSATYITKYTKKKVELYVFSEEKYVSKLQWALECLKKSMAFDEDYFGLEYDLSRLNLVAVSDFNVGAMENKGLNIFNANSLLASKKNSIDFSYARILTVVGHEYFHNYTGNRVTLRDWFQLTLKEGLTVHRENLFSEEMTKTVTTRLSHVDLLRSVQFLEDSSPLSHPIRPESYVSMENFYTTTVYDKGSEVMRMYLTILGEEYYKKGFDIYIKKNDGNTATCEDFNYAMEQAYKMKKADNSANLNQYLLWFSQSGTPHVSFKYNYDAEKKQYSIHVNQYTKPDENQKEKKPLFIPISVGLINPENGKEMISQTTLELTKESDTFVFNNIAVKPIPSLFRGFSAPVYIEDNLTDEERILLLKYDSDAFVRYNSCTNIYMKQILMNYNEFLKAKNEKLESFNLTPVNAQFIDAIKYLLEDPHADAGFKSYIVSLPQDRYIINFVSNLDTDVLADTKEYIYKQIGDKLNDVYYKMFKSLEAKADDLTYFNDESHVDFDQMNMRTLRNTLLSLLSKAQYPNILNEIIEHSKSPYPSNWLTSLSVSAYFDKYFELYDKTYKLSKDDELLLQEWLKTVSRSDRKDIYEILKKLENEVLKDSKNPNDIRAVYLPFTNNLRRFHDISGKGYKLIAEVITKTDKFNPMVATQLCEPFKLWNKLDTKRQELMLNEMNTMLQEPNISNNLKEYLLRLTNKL

SMILES	inhibition
CS(=O)(=O)NCc1ccc(C(=O)O)cc1	9.65% (inactive)
N#C/C(=C/c1ccc(F)cc1)S(=O)(=O)c1ccccc1	-4.5% (inactive)
O=C(O)CC1S/C(=N/N=C/c2ccc(-c3ccc(Cl)cc3[N+](=O)[O-])o2)NC1=O (centres undefined)	20.8% (inactive)
O=S(=O)(Nc1cccnc1)c1cccc(Cl)c1	-0.41% (inactive)
CC(C)(C)NC(=O)CN(C(=O)CS(=O)CC(=O)Nc1ccc(F)cc1)c1ccc(Cl)cc1 (centres undefined)	3.41% (inactive)
Cc1c(Cc2ccccc2)c(=O)oc2c(O)c(O)ccc12	17.1% (inactive)
CCOc1ccc(-n2c(=O)[nH]cc(C(=O)N3CCc4ccccc43)c2=O)cc1	1.21% (inactive)
COC(=O)C1=C(C(=O)OC)[C@@H]2N(Cc3ccccc3)c3ccccc3[C@@]23C[C@@H](C(=O)OC)N=C3N1	7.23% (inactive)
CC(=O)c1cccc(NC(=O)N2CCCc3ccccc32)c1	7.74% (inactive)
CC1=CC(C)(C)NC(=S)N1c1ccccc1C	0.18% (inactive)
Cc1ccc(S(=O)(=O)NN=C2CCN(Cc3ccccc3)CC2)cc1	4.22% (inactive)
CCCn1c(SC2C(=O)CC(C)(C)CC2=O)nc2c1c(=O)n(C)c(=O)n2C	-3.71% (inactive)
COc1ccc(OC)c(S(=O)(=O)N2CCC(C(=O)NCCc3ccccc3)CC2)c1	-0.81% (inactive)
O=C(CSc1ncc(C(F)(F)F)cc1Cl)NCC1CCCO1 (centres undefined)	0.4% (inactive)
O=C(Nc1ccc(Cl)cc1)c1ccc(-n2cccn2)c([N+](=O)[O-])c1	0.77% (inactive)
CC(C)(C)NC(=O)Cn1c(SCC(N)=O)nc2ccccc21	2.96% (inactive)
C=CCn1c(COc2ccccc2)nnc1SCC(=O)O	0.9% (inactive)
O=C(CSc1nnc(NC2CCCCC2)s1)Nc1ccc(N2CCOCC2)cc1	0.83% (inactive)
CCc1cc2c(-c3ccccc3)cc(=O)oc2c(CN2CCOCC2)c1O	9.72% (inactive)
CCOc1cc(/C=C2\SC(=Nc3ccc(F)cc3)N(c3ccc(F)cc3)C2=O)ccc1OCC(=O)O	16.8% (inactive)
CC(C)C(=O)N(c1cc2sc(=O)oc2c2ccccc12)S(=O)(=O)c1cccs1	23.3% (active)
COc1ccc(C2=NOC(C(=O)Nc3cc(C)on3)C2)cc1OC (centres undefined)	9.84% (inactive)

SMILES	inhibition
O=C(c1cnn2ccccc12)N1CCN(C2CCCCC2)CC1	26.7% (active)
Cc1ccccc1OCc1nc2ccccc2c(=O)n1NC(=O)c1ccco1	22.7% (inactive)
CSc1nc(N(CCO)CCO)c2sc3nc(-c4ccco4)c4c(c3c2n1)CCC4	27.5% (active)
CCOC(=O)N1CCN(C(=O)C(=O)NNC(=O)COc2ccc(Cl)c(C)c2)CC1	3.22% (inactive)
O=C(O)c1cccc(N2C(=O)c3ccc4c5c(ccc(c35)C2=O)C(=O)N(c2cccc(C(=O)O)c2)C4=O)c1	11.6% (inactive)
Cc1nc(-c2cccc(S(=O)(=O)N3CC(C)OC(C)C3)c2)cs1 (centres undefined)	-2.63% (inactive)
COCCNc1oc(-c2ccc(C)cc2)nc1C#N	19.1% (inactive)
CCN1CCN(C(=O)CSCc2nc(-c3ccc(OC)c(OC)c3)oc2C)CC1	1.5% (inactive)
Cc1cc(Cl)ccc1OCCCC(N)=O	1.94% (inactive)
COc1c(O)cc2c(c1O)C(=O)CC(c1ccccc1)O2 (centres undefined)	4.17% (inactive)
CC1CCN(S(=O)(=O)c2ccc(NC(=O)CCN3C(=O)c4ccccc4C3=O)cc2)CC1	4.02% (inactive)
CCOc1ccc(-c2cn(-c3cccc(SC)c3)c(=O)[nH]2)cc1	7.5% (inactive)
CCCCCCCCCc1nc2sc3c(c2c(=O)n1NC(=O)c1ccc([N+](=O)[O-])cc1)CC(C)(C)OC3	3.87% (inactive)
CCOc1ccc(S(=O)(=O)N(CC(=O)N/N=C/c2ccc(-c3ccc([N+](=O)[O-])cc3)o2)c2ccccc2)cc1	15.9% (inactive)
O=C(Nc1cccc(NC(=O)c2cccs2)c1)c1ccco1	14.8% (inactive)
CC(=O)Nc1ccc(NC(C)=O)s1	2.97% (inactive)
CCn1c(CSc2nc3ccccc3s2)nnc1SCC(=O)c1ccc(Cl)cc1	11.1% (inactive)
COc1ccc(/C=N/N2C(=O)CSC2=S)cc1	10.4% (inactive)
COc1cccc(N2CC(O)Cn3c2nc2c3c(=O)n(CCCc3ccccc3)c(=O)n2C)c1 (centres undefined)	2.82% (inactive)
CC(C)CCNC(=O)NC(=O)COC(=O)C1=COCCO1	-7.85% (inactive)
O=C(O)CCCN1C(=O)/C(=C/C=C/c2ccco2)SC1=S	7.29% (inactive)
O=C(Cn1cnc([N+](=O)[O-])n1)N/N=C/c1ccc(O)cc1O	2.52% (inactive)

SMILES	inhibition
CN(C)CCCNC(=O)c1ccc(Cl)c(S(=O)(=O)N(C)c2ccccc2)c1	7.27% (inactive)
CCC(CC)C(=O)NN(C(=O)c1ccncc1)C1CC(=O)N(c2ccccc2)C1=O (centres undefined)	0.84% (inactive)
CCOc1ccc(C(=O)NC2CCN(C(=S)NCc3ccco3)CC2)cc1	11.3% (inactive)
Cc1c(O)ccc2c3c(c(=O)oc12)CCCC3	20.9% (inactive)
CCOC(=O)c1c(-c2ccc(F)cc2)csc1NC(=O)c1c(-c2ccccc2)noc1C	0.4% (inactive)
COc1ccc(C=O)cc1CSc1nnc(COc2cccc3cccnc23)o1	3.48% (inactive)
CCc1ccc(NC(=O)CSc2nc3n[nH]c(C)c3c(=N)n2-c2cccc(OC)c2)cc1	3.02% (inactive)
N#Cc1cc2c(nc1SCc1ccccc1)CCCCC2	5.06% (inactive)
S=c1nc(-c2csc3c2CCCC3)[nH][nH]1	-7.04% (inactive)
COCc1cc(C)nc(OCC(=O)N/N=C/c2ccc(O)cc2O)c1C#N	-7.94% (inactive)
COc1cccc(Cn2nnc(C(=O)NCc3ccc(F)cc3)c2N)c1	-3.49% (inactive)
CCOc1ccc(N2C(=O)c3ccccc3C2=O)cc1	-0.53% (inactive)
COc1ccccc1Nc1nc(N)nc(CN2CCC(C)CC2)n1	3.95% (inactive)
CCCCN(CC)Cc1c(O)ccc2c(-c3ccccc3)cc(=O)oc12	4.82% (inactive)
O=C1N[C@@H](Cc2ccccc2)C(=O)N1CCN1CCOCC1	-7.62% (inactive)
CCOc1ccc(NS(=O)(=O)c2ccc3[nH]c(=O)c(=O)[nH]c3c2)cc1	10.4% (inactive)
O=C(O)Cc1sc(-c2cccnc2)nc1-c1ccc(Br)cc1	9.14% (inactive)
O=C(CN1CCOCC1)Nc1c(-c2ccccc2)c2cc(Br)ccc2[nH]c1=O	28.2% (active)
CCCc1nnc(NC(=O)CCC(=O)N2CCN(S(=O)(=O)c3ccc(C)cc3)CC2)s1	3.35% (inactive)
CCCCN1C(=O)C(O)=C(C(C)=O)C1c1ccccc1[N+](=O)[O-] (centres undefined)	-0.46% (inactive)

From PubChem BioAssay AID1445 (SRMLSC, 2008)
